# Values without a mark were called inactive.
# Compound: C#CCNC(=O)CCSSCCC(=O)NCCc1ccc(C=O)c(C=O)c1
# Assay: lysine labeling ratio R10:1 (500 µM / 50 µM probe), SILAC-ABPP in living cells; higher = lower intrinsic lysine reactivity toward the probe, active = 2 or less
# Conditions: HeLa; probe concentrations 500 vs 50 µM
# Outline: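 Forward and reverse SILAC label swaps were used with living light and heavy HeLa cells in PBS at room temperature, which were given an alkyne-tagged, disulfide-linked lysine probe at 50 µM or 500 µM. R is the per-lysine filtered median high-probe/low-probe MS1 peptide ratio, with the median then taken across both swap directions. Values are limited to 20.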
# Chain of UniProt Q15149 (Q15149 whole entry): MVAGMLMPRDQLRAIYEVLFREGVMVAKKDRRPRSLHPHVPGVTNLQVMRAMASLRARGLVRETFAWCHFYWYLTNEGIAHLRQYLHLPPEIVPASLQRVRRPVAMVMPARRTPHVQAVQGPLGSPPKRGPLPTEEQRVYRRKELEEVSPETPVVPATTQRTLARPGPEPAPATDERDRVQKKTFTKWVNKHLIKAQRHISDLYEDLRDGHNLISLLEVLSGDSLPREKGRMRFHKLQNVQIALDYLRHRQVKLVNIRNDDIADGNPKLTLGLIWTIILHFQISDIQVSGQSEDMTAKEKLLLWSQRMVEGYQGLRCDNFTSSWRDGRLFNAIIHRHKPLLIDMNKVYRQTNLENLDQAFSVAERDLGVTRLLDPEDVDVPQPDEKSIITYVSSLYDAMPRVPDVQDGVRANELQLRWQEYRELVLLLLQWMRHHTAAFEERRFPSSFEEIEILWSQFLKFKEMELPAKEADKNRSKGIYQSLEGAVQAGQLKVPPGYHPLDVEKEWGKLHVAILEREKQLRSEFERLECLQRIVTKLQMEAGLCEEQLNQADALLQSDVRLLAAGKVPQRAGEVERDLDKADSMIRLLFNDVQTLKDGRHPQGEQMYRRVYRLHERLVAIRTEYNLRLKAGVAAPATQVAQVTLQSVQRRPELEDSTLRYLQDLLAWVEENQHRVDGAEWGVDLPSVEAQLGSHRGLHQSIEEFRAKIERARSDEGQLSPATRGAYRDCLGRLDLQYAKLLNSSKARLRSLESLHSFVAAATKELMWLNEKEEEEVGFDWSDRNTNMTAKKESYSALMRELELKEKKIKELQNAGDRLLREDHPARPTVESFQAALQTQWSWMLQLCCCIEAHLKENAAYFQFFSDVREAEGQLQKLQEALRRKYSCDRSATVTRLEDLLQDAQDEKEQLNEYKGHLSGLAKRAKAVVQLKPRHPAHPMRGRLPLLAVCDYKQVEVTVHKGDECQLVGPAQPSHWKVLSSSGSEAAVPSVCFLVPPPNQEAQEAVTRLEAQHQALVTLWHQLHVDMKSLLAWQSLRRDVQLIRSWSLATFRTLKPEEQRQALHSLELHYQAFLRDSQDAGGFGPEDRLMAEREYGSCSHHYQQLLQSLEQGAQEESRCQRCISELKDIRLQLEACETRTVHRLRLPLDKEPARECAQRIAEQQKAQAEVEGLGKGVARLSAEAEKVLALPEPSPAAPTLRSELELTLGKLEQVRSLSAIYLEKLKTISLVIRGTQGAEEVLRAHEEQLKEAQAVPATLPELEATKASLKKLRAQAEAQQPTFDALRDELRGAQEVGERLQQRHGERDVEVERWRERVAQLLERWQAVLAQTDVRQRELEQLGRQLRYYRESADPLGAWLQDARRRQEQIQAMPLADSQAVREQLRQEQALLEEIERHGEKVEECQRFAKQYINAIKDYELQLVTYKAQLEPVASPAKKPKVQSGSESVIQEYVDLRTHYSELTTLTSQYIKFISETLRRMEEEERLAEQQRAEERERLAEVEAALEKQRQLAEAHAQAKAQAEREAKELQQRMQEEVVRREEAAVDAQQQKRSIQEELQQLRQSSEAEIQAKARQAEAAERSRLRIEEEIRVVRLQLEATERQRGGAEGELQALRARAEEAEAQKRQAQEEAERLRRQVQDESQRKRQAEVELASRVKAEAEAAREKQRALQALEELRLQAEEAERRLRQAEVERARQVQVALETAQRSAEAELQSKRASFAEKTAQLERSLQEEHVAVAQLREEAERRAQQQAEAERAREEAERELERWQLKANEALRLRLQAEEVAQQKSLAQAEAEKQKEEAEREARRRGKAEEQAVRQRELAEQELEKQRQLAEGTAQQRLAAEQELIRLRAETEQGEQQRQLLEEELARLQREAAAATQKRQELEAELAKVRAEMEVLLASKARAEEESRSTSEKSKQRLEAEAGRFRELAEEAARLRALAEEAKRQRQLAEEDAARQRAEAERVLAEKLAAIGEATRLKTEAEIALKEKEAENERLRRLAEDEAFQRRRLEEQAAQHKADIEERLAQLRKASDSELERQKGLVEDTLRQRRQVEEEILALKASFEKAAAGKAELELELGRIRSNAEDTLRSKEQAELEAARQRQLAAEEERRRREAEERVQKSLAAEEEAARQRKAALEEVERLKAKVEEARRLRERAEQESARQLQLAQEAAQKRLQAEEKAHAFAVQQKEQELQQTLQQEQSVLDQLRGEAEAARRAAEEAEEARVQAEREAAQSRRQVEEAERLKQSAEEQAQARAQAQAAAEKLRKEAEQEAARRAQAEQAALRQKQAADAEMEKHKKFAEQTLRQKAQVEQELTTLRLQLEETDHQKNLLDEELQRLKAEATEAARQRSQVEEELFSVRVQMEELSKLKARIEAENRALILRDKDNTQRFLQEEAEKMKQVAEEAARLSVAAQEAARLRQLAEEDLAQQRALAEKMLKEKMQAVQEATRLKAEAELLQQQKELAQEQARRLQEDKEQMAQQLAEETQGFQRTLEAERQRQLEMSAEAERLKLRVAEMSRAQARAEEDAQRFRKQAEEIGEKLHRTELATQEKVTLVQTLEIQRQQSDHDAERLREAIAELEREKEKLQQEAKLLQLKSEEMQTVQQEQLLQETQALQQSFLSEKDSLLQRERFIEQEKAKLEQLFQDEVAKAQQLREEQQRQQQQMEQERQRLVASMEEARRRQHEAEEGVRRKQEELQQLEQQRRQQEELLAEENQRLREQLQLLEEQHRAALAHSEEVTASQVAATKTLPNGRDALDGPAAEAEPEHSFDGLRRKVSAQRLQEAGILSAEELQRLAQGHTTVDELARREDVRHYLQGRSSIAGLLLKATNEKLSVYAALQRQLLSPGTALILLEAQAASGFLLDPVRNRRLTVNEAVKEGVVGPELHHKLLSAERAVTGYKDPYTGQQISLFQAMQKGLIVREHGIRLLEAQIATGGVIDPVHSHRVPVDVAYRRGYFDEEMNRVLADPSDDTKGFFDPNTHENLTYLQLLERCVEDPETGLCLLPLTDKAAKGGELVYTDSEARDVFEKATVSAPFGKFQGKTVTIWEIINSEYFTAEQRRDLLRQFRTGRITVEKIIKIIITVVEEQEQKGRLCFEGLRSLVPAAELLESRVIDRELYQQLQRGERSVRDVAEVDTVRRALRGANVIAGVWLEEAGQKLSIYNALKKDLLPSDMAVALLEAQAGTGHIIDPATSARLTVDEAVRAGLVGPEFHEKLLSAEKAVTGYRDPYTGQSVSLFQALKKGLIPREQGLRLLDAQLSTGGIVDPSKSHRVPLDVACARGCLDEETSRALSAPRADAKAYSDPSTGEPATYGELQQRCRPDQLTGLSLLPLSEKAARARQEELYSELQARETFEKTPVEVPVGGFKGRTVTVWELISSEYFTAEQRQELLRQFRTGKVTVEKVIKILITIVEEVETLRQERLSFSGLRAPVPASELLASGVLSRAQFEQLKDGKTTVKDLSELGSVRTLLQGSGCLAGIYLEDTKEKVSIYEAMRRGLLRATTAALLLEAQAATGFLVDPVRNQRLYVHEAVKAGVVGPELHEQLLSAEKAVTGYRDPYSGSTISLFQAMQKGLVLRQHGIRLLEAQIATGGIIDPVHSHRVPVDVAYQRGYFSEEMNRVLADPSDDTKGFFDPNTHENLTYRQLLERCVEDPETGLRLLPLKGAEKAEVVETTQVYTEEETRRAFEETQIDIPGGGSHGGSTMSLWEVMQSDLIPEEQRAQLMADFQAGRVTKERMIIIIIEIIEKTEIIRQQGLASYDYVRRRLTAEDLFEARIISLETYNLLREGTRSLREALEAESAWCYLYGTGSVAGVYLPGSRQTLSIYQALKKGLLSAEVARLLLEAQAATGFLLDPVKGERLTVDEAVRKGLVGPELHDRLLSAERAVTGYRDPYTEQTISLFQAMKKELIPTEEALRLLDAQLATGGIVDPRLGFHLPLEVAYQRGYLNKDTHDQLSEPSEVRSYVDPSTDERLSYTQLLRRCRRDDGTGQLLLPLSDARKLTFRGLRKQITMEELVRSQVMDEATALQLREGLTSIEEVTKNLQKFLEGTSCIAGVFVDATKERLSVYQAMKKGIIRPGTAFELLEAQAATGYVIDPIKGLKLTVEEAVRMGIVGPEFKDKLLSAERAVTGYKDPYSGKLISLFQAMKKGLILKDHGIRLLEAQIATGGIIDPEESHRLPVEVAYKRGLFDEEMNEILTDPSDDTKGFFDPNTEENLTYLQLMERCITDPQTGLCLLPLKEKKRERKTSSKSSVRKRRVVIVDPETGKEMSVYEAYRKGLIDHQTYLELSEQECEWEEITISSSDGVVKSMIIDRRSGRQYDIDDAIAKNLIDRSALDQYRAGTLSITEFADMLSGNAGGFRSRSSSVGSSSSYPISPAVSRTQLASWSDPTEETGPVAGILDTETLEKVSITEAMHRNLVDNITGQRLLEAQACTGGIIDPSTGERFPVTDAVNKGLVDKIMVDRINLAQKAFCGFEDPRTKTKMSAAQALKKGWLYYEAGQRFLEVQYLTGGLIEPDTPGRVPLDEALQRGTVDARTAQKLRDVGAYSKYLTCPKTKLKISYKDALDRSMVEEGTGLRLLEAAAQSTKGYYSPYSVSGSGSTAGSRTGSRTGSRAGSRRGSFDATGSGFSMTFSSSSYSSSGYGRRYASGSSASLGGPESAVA
# Chain of UniProt P09382 (P09382 whole entry): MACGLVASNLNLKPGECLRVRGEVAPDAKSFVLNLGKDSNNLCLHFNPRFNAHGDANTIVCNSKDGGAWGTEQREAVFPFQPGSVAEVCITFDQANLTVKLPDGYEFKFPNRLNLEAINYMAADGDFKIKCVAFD
# Chain of UniProt Q9NX63 (Q9NX63 whole entry): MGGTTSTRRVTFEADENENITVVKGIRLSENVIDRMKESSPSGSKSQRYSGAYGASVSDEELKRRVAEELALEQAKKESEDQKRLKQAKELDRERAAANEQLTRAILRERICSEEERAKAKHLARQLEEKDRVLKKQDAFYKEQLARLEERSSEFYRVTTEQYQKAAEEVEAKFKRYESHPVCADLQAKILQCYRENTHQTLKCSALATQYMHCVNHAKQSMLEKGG
row,Target,lysine labeling ratio R10:1
1,UniProt P05787 (lysine site: K325),12.1
2,UniProt P55285 (lysine site: K276),1.67 (active)
3,UniProt Q15149 (lysine site: K1975),5.68
4,HNRNPM (lysine site: K716) (UniProt P52272),1.35 (active)
5,FGB (lysine site: K426) (UniProt P02675),2.95
6,NUMA1 (lysine site: K891) (UniProt Q14980),1.87 (active)
7,SURF4 (lysine site: K139) (UniProt O15260),3.69
8,CHCHD3 (lysine site: K86) (UniProt Q9NX63),0.99 (active)
9,DDX5 (lysine site: K264) (UniProt P17844),7.01
10,LGALS1 (lysine site: K64) (UniProt P09382),3.47
11,FN1 (lysine site: K249) (UniProt P02751),2.7
12,IGSF3 (lysine site: K811) (UniProt O75054),3.23
13,ALCAM (lysine site: K75) (UniProt Q13740),9.89
14,RPL4 (lysine site: K259) (UniProt P36578),1.88 (active)
15,UniProt Q15149 (lysine site: K2396),2.3
16,VCL (lysine site: K316) (UniProt P18206),1.77 (active)
17,TFRC (lysine site: K180) (UniProt P02786),2.39
